Results published in the supplement of paper PMC6555819.

system: RARb homodimer (NR concentration 270 nM); test: PBM binding z-score (relative to random genomic background probes); higher = stronger binding; sequences stand for … in GC…GCGATTGACAGCGTAGAATGAAGG
How it was run: (§1)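 Ligand-free nuclear receptor dimers were applied to custom Agilent 4×180K protein-binding microarrays whose double-stranded probes carried direct-repeat seeds, single-nucleotide variants, half-site ablations and random human genomic background sequences in 34-nt variable regions. Incubation lasted 1 h. Binding z-scores were computed against the random background probes from regression-normalized fluorescence.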

Row | Sequence | PBM binding z-score
1 | CCTGCTAGGTCATGGTCGGCTAATCTACAGTATG | 2.46
2 | TCATATAGGTAAAAGGTGAAAGCCGGTGTGGTAA | 1.74
3 | CCTATTAGTTGACCATAAGCGCAACCGAAGCTCG | 0.669
4 | TCGAGTAGGTCACCAATGGGGCATTCAGCTTTCT | 3.59
5 | CCTAGTTGGTCAGGAGGTCACACAACGGATATGA | 4.4
6 | ATATGTAGGTTACATCCGGGTCATTCCGGCTATG | 2.71
7 | TCTTGTAGATCAACAGGACGTTAAGAAAGATCGA | -0.694
8 | ACTAGCAGGCCAAGGGTCACACAAGATTAGTCCG | 4.06
9 | CCCGACAGGTGAGAAGGTAACTCAGCCTCGATTA | 0.604
10 | ATCTCTAGGTAAAAGTTCAGGGAATCCCGAGGAT | 2.58
11 | CCGACAGGGGCAGAAAGGTTACCATACCATCCGG | 2.48
12 | TGAATGAGGTAAAAGATCAGGGAACGTGGCGTCG | -0.605
13 | CGAACTAGGTCATTGACAGGACAGTGCATAGTAA | 2.87
14 | CCGACTGTGGCAGAAAGGTTACCATACCATCCGG | 1.82
15 | TTACCAAGGTGAGCTGAGGTCTTTGATCCAACTC | 0.568
16 | TCTGCTAGGTCATTTGGTCAGCTAACGAGCTGCC | 2.97
17 | GGAACGAGGGCATAGTTGATAGCATCTGTCGACG | 0.536
18 | ACTCGCAGGCCAAGTTTGGGTCACTCAAACAAAG | 2.5
19 | CTCGAAAGGTCGTGCTCGGGTGAGTATACCAAAC | 2.72
20 | ATCTCTAGGTAACCAACTTCAGTGAATGCCGAAC | 0.171

Row | Sequence | PBM binding z-score
21 | CCTACTGGGCCACGAAAGGACATTGATTCAGTGA | 1.2
22 | TCTTGTAGATCAGCAGGTTAAGACAGCTGGCCAA | 0.0345
23 | CGTCCAAGGTCAAGGCTAGGTCAGTGAAAGCATT | 4.89
24 | ATCTCTAGGTAAAGTTCGGTGAAAGATCGATAGA | 0.59
25 | GCTGCTAGGTCAGGTTGGACAGCTAACGGGTACG | 2.35
26 | CAGACTAGGTCACGAAAGGTCAAAGTCGAATGAC | 5.63
27 | ACTATTGGTTGAGACGAGGGCAACCGATAGGTTG | 1.15
28 | GCTGCTAGGTCAGGTTGCTCAGCTAACGGGTACG | 2.14
29 | AGAATGAGGTTATACGTAGATTAGGGAAGAAAGT | 0.89
30 | TCGAGTATGTTACCAATGGGGCATTCAGCTTTCT | -0.135
31 | ATATGTAGGTTATCGGGTAATTCAGTTTGCGCAT | 0.9
32 | CCAACTGGGCCATTCAGAGGTCATTGATCATATG | 3.76
33 | AGTCAAAGTTCACTAGGTAACGAAAGATTCAGCT | 3.45
34 | ATATGTAGGTTACACCCGGGTCATTCAGGCTATG | 3.06
35 | TCGCCTAGGTCAGATCGGGCCAGTATACGCTATA | 2.21
36 | ACTAGATGGTCAGCTGAGGTCACACACAATTCGG | 4.52
37 | CATACAGAGTCAGCTAGGCCAGAGTAGGGACGGC | -0.0712
38 | GCAACTGGGGCATCAGCAGGTTACCATAACTTAA | 0.793
39 | GTACCAACGTGAATAGGTCGTTGATGAGTAGGCG | 0.16

system: RARg:RXRa (NR concentration 270 nM, RXRa partner concentration 90 nM); test: as above
How it was run: as §1

Row | Sequence | PBM binding z-score
40 | CCTGCTAGGTCATGGTCGGCTAATCTACAGTATG | 3.92
41 | TCATATAGGTAAAAGGTGAAAGCCGGTGTGGTAA | 2.11
42 | CCTATTAGTTGACCATAAGCGCAACCGAAGCTCG | 0.621
43 | TCGAGTAGGTCACCAATGGGGCATTCAGCTTTCT | 5.11
44 | CCTAGTTGGTCAGGAGGTCACACAACGGATATGA | 5.09
45 | ATATGTAGGTTACATCCGGGTCATTCCGGCTATG | 3.56
46 | TCTTGTAGATCAACAGGACGTTAAGAAAGATCGA | 0.531
47 | ACTAGCAGGCCAAGGGTCACACAAGATTAGTCCG | 4.6
48 | CCCGACAGGTGAGAAGGTAACTCAGCCTCGATTA | 0.562
49 | ATCTCTAGGTAAAAGTTCAGGGAATCCCGAGGAT | 2.3
50 | CCGACAGGGGCAGAAAGGTTACCATACCATCCGG | 1.84
51 | TGAATGAGGTAAAAGATCAGGGAACGTGGCGTCG | 0.328
52 | CGAACTAGGTCATTGACAGGACAGTGCATAGTAA | 4.65
53 | CCGACTGTGGCAGAAAGGTTACCATACCATCCGG | 1.02
54 | TTACCAAGGTGAGCTGAGGTCTTTGATCCAACTC | 0.335
55 | TCTGCTAGGTCATTTGGTCAGCTAACGAGCTGCC | 3.84
56 | GGAACGAGGGCATAGTTGATAGCATCTGTCGACG | 0.949
57 | ACTCGCAGGCCAAGTTTGGGTCACTCAAACAAAG | 2.65
58 | CTCGAAAGGTCGTGCTCGGGTGAGTATACCAAAC | 5.23
59 | ATCTCTAGGTAACCAACTTCAGTGAATGCCGAAC | 0.209

Row | Sequence | PBM binding z-score
60 | CCTACTGGGCCACGAAAGGACATTGATTCAGTGA | 0.593
61 | TCTTGTAGATCAGCAGGTTAAGACAGCTGGCCAA | 0.0307
62 | CGTCCAAGGTCAAGGCTAGGTCAGTGAAAGCATT | 7.82
63 | ATCTCTAGGTAAAGTTCGGTGAAAGATCGATAGA | 0.582
64 | GCTGCTAGGTCAGGTTGGACAGCTAACGGGTACG | 2.56
65 | CAGACTAGGTCACGAAAGGTCAAAGTCGAATGAC | 7.9
66 | ACTATTGGTTGAGACGAGGGCAACCGATAGGTTG | 0.833
67 | GCTGCTAGGTCAGGTTGCTCAGCTAACGGGTACG | 2.32
68 | AGAATGAGGTTATACGTAGATTAGGGAAGAAAGT | 1.67
69 | TCGAGTATGTTACCAATGGGGCATTCAGCTTTCT | -0.111
70 | ATATGTAGGTTATCGGGTAATTCAGTTTGCGCAT | 0.94
71 | CCAACTGGGCCATTCAGAGGTCATTGATCATATG | 4.28
72 | AGTCAAAGTTCACTAGGTAACGAAAGATTCAGCT | 4.86
73 | ATATGTAGGTTACACCCGGGTCATTCAGGCTATG | 3.97
74 | TCGCCTAGGTCAGATCGGGCCAGTATACGCTATA | 2.39
75 | ACTAGATGGTCAGCTGAGGTCACACACAATTCGG | 4.38
76 | CATACAGAGTCAGCTAGGCCAGAGTAGGGACGGC | -0.273
77 | GCAACTGGGGCATCAGCAGGTTACCATAACTTAA | 0.74
78 | GTACCAACGTGAATAGGTCGTTGATGAGTAGGCG | 0.141
